Experimental data as given in the supplement of paper PMC11732987, “Enantioselective OTUD7B fragment discovery through chemoproteomics screening and high-throughput optimisation” (Communications Chemistry, 2025).

Assays:
Assay in all cases: log2 ratio of Biotin-Ahx-Ub-VS probe labelling (fragment/DMSO); higher = less target engagement (more negative = stronger competition), active = hit call of the paper (q ≤ 0.05, log2 ratio ≤ -1)
Settings in all cases: compound concentration: 200 uM; treatment time: 3 h
USP42 = molecular target: T1, USP42 (UniProt Q9H9J4)
T1 sequence (whole entry): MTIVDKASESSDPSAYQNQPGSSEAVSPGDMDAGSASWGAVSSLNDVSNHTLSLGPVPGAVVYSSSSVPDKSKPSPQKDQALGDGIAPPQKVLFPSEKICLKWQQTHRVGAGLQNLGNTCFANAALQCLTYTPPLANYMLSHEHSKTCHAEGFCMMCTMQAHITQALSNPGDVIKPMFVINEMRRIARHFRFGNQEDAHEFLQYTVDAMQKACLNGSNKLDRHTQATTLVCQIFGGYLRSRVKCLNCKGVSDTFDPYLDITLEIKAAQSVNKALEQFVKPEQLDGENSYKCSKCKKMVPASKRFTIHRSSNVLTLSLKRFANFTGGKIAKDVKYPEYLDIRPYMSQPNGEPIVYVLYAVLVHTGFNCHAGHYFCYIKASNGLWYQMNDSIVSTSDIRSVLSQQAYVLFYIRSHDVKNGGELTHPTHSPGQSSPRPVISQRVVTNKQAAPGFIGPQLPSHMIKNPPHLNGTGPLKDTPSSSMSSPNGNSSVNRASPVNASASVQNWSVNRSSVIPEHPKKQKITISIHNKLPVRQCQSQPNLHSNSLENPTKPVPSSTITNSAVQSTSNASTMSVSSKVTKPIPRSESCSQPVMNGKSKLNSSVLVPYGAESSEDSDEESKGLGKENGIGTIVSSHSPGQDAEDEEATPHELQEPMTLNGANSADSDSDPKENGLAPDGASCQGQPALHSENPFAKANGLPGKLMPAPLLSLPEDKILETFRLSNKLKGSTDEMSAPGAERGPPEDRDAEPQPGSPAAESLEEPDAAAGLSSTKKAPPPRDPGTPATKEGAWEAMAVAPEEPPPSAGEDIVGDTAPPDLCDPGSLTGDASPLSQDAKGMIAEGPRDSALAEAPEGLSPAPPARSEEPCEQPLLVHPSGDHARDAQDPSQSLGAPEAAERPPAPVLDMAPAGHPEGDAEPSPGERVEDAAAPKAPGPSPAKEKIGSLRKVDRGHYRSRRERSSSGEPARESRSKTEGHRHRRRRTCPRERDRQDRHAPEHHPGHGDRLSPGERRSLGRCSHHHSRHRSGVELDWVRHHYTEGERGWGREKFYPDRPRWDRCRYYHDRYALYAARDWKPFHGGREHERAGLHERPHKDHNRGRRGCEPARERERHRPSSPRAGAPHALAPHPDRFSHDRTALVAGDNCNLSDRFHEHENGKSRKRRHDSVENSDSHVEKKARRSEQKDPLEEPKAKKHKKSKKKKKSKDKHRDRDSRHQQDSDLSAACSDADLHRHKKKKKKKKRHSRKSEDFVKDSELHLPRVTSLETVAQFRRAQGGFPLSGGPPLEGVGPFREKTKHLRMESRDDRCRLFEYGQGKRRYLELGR
Outline: (§1)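 HEK293T lysate (495 µg per sample, in Tris/CHAPS/IGEPAL buffer with protease inhibitors) was treated in triplicate with fragment at 200 µM or with DMSO for 3 h. It was then treated with Biotin-Ahx-Ub-VS (0.5 µM final) for 1 h. Labelled DUBs were NeutrAvidin-enriched, digested with LysC and trypsin, and run by diaPASEF LC-MS/MS. Spectronaut label-free quantities were global-median-normalised. Values are average log2 ratios fragment/DMSO by unpaired t-test, using proteins with ≥2 unique peptides.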

USP46 = USP46 (UniProt P62068)
Outline: as §1

USP47 = molecular target: T2, USP47 (UniProt Q96K76)
T2 sequence (whole entry): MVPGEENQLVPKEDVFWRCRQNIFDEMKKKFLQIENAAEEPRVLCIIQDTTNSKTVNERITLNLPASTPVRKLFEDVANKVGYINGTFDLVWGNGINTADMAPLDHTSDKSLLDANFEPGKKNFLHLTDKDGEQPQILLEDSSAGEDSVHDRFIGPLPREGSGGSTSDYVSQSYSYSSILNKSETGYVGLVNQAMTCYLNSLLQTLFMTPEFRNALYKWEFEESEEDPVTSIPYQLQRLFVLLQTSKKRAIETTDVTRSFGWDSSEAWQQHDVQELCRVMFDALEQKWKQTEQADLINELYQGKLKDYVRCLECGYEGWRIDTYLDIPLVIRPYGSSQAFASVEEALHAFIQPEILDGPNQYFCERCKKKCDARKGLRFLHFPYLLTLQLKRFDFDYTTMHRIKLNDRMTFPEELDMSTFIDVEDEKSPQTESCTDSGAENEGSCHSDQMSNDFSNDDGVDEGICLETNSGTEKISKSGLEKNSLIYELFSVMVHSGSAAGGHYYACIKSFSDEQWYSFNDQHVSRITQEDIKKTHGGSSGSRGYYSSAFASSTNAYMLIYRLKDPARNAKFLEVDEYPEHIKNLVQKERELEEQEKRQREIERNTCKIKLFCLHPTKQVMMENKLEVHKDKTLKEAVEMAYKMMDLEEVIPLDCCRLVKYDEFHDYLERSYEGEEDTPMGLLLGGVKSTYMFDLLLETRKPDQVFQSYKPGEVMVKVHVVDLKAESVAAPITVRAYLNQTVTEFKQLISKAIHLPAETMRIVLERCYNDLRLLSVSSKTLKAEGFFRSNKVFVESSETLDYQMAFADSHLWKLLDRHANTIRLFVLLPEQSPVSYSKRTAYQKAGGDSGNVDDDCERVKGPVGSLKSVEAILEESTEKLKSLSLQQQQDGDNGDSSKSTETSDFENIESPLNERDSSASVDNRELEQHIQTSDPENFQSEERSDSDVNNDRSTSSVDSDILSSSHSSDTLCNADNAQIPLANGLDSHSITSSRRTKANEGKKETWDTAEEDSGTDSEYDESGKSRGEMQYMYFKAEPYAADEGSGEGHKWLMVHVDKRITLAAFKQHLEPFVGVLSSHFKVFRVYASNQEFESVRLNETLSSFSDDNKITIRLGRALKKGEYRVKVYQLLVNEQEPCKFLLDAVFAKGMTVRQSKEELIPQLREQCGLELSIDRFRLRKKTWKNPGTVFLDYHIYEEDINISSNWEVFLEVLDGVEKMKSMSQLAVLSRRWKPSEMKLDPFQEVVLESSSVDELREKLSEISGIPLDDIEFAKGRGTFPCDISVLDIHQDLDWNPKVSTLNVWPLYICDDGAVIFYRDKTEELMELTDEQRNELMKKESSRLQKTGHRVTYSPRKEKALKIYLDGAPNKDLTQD
Outline: as §1

USP48 = molecular target: T3, USP48 (UniProt Q86UV5)
T3 sequence (whole entry): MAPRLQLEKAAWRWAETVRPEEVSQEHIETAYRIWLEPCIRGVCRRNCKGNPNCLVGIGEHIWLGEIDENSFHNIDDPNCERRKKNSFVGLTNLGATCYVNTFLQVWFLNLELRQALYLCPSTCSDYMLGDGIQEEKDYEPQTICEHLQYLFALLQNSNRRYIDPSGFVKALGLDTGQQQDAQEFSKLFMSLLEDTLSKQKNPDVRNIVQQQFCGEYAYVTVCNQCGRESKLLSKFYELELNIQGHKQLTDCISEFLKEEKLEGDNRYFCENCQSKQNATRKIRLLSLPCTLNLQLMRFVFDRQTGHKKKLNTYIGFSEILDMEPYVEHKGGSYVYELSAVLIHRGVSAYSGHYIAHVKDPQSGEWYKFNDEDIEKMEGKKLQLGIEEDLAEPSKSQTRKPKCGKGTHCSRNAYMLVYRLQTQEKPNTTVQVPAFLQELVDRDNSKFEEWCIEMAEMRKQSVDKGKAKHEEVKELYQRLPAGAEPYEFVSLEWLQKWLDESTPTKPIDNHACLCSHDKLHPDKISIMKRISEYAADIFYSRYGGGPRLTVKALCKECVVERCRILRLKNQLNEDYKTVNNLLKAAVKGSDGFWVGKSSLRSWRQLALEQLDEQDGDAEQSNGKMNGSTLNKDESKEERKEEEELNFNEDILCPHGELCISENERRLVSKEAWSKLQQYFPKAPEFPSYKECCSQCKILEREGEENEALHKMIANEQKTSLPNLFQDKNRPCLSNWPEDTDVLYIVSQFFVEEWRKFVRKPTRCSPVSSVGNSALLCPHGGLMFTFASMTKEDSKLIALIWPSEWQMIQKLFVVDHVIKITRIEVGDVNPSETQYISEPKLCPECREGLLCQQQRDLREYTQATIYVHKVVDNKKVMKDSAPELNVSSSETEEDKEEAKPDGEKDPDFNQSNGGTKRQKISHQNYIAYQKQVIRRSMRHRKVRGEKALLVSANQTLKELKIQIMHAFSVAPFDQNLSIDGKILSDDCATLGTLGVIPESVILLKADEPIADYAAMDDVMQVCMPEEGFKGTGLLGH
Outline: as §1

USP5 = molecular target: T4, USP5 (UniProt P45974)
T4 sequence (whole entry): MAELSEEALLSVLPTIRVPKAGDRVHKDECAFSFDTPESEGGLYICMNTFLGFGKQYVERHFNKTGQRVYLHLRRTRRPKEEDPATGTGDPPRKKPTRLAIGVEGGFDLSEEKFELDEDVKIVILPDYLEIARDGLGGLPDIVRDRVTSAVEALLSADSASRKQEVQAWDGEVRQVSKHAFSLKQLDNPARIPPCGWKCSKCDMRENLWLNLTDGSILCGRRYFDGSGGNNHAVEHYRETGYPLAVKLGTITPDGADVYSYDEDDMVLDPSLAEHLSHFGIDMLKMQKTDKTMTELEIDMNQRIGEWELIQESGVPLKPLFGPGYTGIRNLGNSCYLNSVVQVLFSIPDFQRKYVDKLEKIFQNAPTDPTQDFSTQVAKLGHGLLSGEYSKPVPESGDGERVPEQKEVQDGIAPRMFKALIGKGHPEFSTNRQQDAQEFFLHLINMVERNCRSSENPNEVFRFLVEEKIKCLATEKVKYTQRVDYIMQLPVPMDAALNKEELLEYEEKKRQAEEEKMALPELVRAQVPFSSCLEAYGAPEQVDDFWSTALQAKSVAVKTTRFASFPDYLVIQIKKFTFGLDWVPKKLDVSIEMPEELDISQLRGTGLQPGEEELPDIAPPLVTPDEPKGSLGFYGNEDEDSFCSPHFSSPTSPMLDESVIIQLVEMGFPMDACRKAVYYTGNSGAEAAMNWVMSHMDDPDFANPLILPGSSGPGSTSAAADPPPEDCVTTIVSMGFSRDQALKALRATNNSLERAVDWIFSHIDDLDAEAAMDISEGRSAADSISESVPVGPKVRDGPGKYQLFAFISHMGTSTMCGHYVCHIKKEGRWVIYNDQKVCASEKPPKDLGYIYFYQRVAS
Outline: as §1

USP54 = USP54 (UniProt Q70EL1)
Outline: as §1

USP7 = USP7 (UniProt Q93009)
Outline: as §1

USP8 = molecular target: T5, USP8 (UniProt P40818)
T5 sequence (whole entry): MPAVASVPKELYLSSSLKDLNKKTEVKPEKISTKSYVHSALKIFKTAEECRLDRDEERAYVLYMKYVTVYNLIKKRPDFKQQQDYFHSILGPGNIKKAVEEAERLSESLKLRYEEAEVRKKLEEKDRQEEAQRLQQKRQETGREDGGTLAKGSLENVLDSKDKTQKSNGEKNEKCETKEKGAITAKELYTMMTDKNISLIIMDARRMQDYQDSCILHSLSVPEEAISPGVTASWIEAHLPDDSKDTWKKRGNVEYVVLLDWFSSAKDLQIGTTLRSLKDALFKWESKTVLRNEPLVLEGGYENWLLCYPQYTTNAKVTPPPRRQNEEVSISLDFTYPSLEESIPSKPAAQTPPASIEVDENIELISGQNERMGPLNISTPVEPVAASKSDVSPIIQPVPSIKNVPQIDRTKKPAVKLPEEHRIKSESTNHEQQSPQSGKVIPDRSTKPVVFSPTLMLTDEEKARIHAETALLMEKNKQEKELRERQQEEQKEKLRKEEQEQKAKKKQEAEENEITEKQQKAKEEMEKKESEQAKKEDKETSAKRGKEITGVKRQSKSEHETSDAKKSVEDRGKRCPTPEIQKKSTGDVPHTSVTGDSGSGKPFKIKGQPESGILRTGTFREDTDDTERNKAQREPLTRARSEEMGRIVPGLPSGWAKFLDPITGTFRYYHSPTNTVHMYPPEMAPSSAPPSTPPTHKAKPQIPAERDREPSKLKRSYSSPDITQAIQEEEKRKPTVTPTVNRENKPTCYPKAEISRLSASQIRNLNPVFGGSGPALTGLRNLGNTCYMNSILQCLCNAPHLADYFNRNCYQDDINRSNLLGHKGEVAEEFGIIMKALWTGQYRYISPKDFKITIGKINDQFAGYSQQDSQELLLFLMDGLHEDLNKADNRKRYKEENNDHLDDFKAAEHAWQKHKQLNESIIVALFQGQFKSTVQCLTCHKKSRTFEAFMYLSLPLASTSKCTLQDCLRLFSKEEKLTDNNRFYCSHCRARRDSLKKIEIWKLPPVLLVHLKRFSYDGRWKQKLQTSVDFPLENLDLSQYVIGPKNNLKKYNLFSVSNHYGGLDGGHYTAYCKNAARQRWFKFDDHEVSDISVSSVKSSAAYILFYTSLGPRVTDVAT
Outline: as §1

USP9X = USP9X (UniProt Q93008)
Outline: as §1

UniProt O00487 = molecular target: UniProt O00487
Outline: as §1

Measured: log2 ratio of Biotin-Ahx-Ub-VS probe labelling

Sequence of USP9X (Q93008 whole entry): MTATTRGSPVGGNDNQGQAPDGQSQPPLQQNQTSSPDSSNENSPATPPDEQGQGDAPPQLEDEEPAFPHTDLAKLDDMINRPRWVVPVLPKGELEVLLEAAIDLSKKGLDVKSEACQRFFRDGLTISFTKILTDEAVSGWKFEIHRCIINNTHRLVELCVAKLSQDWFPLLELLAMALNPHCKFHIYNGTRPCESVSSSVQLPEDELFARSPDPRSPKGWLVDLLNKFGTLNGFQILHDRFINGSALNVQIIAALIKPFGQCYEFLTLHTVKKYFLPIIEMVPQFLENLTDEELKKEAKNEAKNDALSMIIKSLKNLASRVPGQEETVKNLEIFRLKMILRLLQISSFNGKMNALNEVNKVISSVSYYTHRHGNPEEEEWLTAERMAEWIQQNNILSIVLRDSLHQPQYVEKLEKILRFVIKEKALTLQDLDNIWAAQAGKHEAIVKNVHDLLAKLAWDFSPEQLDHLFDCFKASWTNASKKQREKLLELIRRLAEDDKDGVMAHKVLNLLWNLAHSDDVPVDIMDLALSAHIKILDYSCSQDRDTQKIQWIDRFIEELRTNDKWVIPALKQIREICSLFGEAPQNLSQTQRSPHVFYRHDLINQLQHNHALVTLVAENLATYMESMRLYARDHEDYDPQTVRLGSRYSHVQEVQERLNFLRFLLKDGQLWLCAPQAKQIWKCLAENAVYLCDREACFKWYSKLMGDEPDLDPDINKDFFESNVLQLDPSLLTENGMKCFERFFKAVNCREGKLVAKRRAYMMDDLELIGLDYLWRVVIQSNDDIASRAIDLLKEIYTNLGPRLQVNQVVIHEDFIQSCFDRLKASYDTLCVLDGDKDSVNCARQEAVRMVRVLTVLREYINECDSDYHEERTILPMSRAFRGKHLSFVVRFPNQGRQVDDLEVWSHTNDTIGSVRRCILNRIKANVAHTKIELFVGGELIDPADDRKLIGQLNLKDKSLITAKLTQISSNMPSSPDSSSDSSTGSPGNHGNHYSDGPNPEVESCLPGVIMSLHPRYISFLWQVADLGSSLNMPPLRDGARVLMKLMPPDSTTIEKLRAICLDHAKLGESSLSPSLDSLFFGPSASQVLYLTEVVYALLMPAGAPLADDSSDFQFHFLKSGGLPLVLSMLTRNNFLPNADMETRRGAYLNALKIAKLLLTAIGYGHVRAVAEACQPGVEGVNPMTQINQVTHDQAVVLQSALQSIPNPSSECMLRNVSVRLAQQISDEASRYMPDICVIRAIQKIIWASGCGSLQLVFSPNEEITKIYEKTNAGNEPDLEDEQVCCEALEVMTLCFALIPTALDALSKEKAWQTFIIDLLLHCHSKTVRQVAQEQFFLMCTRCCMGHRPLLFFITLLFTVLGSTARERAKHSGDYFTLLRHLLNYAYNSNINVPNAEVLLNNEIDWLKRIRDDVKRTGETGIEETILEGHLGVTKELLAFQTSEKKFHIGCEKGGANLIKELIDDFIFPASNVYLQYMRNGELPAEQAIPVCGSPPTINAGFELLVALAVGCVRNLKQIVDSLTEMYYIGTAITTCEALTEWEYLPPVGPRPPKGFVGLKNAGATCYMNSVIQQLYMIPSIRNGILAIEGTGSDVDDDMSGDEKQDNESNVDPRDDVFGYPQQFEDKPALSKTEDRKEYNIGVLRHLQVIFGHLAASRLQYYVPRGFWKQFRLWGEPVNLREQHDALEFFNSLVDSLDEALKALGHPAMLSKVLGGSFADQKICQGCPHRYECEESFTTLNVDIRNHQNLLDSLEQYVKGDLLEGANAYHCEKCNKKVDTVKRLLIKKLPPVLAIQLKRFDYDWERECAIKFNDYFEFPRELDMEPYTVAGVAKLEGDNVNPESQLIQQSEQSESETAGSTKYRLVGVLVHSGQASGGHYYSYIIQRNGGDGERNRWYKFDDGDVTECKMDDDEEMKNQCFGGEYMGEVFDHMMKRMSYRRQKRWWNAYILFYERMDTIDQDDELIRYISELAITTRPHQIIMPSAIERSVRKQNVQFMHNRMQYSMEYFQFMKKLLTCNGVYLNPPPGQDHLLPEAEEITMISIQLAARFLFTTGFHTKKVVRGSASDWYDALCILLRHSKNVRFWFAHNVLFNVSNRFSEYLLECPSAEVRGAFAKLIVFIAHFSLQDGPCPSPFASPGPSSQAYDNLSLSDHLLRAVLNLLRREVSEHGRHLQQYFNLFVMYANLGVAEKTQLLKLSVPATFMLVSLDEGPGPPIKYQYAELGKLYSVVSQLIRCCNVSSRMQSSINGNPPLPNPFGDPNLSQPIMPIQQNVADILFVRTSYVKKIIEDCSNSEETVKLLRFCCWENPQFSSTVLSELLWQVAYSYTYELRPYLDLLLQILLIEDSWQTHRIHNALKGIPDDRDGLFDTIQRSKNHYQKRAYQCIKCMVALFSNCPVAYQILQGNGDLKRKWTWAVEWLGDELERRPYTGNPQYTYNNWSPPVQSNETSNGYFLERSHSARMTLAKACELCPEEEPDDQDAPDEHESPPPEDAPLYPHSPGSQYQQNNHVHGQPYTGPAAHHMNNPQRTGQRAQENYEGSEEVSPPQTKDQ
Sequence of USP54 (Q70EL1 whole entry): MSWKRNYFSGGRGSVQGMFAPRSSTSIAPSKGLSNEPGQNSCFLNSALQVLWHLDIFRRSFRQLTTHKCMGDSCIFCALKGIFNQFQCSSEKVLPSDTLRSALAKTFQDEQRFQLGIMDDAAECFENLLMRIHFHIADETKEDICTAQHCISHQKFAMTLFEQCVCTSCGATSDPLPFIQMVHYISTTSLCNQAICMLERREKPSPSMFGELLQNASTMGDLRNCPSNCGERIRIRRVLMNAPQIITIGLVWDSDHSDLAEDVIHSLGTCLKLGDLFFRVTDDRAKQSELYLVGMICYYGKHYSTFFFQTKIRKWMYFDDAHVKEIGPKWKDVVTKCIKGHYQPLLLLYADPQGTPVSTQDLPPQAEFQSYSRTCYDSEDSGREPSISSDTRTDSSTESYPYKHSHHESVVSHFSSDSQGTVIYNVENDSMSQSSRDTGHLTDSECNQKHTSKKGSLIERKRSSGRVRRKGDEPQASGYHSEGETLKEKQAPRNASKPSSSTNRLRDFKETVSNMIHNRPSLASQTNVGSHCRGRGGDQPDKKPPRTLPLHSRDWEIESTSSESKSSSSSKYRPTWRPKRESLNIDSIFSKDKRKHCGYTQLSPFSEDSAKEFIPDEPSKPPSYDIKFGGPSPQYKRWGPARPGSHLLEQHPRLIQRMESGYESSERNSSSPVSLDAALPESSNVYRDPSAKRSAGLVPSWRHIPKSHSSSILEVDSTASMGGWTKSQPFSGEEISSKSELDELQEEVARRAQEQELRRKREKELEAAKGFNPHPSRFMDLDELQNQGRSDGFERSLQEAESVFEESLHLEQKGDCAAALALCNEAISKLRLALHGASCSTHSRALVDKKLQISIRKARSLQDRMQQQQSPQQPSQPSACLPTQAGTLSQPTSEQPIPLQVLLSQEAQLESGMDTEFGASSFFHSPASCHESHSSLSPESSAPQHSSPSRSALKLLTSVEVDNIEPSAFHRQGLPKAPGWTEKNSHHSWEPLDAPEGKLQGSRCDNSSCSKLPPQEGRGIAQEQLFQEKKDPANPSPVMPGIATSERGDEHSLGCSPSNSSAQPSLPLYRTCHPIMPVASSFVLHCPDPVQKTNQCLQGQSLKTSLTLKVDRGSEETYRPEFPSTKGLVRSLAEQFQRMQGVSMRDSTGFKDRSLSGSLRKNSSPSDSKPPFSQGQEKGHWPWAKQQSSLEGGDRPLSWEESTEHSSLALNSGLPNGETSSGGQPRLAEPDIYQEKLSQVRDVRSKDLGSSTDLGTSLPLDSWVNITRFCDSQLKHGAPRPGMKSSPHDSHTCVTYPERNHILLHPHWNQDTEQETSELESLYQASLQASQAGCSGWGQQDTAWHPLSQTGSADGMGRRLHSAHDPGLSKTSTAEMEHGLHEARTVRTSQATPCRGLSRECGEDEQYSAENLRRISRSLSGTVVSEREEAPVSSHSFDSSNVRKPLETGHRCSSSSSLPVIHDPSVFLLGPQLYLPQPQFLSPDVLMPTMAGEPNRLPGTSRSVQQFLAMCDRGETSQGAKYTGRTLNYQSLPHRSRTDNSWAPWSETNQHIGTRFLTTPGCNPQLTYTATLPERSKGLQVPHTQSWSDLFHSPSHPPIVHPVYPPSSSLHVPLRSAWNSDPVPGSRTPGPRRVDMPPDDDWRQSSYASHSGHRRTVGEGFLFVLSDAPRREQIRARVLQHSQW
Sequence of USP46 (P62068 whole entry): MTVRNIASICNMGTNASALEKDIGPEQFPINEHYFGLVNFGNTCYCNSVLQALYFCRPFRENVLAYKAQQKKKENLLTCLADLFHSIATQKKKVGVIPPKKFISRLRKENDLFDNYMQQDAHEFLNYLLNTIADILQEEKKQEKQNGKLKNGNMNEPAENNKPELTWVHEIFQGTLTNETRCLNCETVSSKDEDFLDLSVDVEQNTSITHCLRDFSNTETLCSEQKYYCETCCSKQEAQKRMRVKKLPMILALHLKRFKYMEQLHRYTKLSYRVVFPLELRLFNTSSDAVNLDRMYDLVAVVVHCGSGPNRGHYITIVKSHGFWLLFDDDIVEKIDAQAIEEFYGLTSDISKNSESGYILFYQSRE
Sequence of UniProt O00487 (O00487 whole entry): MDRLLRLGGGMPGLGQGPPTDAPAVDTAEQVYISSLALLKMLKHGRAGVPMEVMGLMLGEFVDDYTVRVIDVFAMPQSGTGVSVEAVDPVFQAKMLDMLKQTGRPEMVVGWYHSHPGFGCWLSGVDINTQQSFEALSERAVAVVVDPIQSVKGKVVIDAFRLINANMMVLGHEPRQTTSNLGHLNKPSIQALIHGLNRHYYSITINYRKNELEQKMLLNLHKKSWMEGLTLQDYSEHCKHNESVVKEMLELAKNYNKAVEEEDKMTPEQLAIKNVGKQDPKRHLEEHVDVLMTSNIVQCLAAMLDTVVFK

Cc1cccc2nc(CCNC(=O)CCl)cn12.Cl
inactive: USP42 -0.108 | USP46 -0.0973 | USP47 0.216 | USP48 -0.0534 | USP5 -0.101 | USP54 0.94 | USP7 -0.308 | USP8 -0.222 | USP9X -0.455 | UniProt O00487 -0.163
